Screening data from PubChem.
This excerpt belongs to a sample that is enriched for hits.
ST2 inh – blocks human ST2 binding to IL-33; Q01638; AlphaLISA ST2-Fc/biotin-IL-33 interaction, 1 h; inhibition, % for hits at 17 µM; hit rate 2.3% among 78,000; in the data active means inhibition above about 30%
Target sequence (Q01638 whole entry, looked up): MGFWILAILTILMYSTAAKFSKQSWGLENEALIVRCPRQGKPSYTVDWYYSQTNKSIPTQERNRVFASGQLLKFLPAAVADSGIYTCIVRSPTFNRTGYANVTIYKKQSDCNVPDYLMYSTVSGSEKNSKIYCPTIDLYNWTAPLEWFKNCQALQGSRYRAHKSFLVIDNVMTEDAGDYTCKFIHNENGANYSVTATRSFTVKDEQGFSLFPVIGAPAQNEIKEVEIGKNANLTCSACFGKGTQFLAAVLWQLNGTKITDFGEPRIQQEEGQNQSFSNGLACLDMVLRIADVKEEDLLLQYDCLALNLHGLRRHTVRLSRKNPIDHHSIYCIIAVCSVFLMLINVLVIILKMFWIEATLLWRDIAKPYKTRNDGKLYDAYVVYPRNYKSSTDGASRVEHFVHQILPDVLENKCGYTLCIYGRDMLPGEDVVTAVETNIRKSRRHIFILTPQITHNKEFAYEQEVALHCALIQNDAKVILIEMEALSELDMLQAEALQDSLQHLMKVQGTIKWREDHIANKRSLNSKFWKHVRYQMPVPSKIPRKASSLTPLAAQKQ
Of the large screens only hits and unclear results are named; the others gave an inactive call; ! = not confirmed by another sample.

CCn1c(C2CCCN(Cc3cnn4c(C)cc(C)nc34)C2)nn(C)c1=O (stereo not drawn)	none
C=CCn1cc(C(=O)N2CCOCC2)c(=O)c2cc(S(=O)(=O)N3CCCCCC3)ccc21	none
COc1ccc(/C=C2/SC(=O)N(CCC(=O)Nc3ccccc3Br)C2=O)cc1	none
Cc1nnc(NC(=O)Nc2ccccc2)s1	none
OCCCNCc1ccccc1	none
CCOc1ccc(C2C(=O)c3ccccc3C2=O)cc1	none
COc1cccc(NC(=O)CCCc2ccccc2)c1	none
CCn1cc(S(=O)(=O)CC(=O)NC2CCCCC2)c2ccccc21	none
COc1ccc(-c2noc([C@@H]3C[C@@H](O)CN3Cc3ccc([N+](=O)[O-])cc3)n2)cc1	none
COc1cc(C)c(CN2CCc3ccccc3C2)cc1C	none
O=[N+]([O-])c1ccc(O)c(C=Nc2ccc(-c3nc4ncccc4o3)cc2)c1	none
Cc1ccccc1NS(=O)(=O)c1c(C)n[nH]c1C	none
COc1ccc(C(=O)O)cc1S(=O)(=O)N1CCCC1	none
Oc1c(C=NCCc2ccccc2)[nH]c2ccc(Br)c(Cl)c12	ST2 inh 32%
CC(C)(C)c1ccc(C(=O)Nc2ccc3c(c2)OCO3)cc1	none
CC1(C)CC(=O)C2=C(C1)Nc1cc(C(=O)c3ccccc3)ccc1NC2c1ccco1 (stereo not drawn)	none
CN1CC2=C(OC(N)=C(C#N)C2c2ccc(F)cc2)/C(=C/c2ccc(F)cc2)C1 (stereo not drawn)	none
COC(=O)C1C(=O)C2=C(CC1C)NC(C)=C(C(=O)OCCOC(C)C)C2c1cccc(F)c1 (stereo not drawn)	none
Cc1cccc(N2CCN(Cc3cc4c(cc3[N+](=O)[O-])OCO4)CC2)c1C	ST2 inh 37%
O=C(NCCc1cccc(Cl)c1)c1ccc([N+](=O)[O-])cc1Cl	none
O=C(Nc1ccccc1[N+](=O)[O-])c1cccc(S(=O)(=O)N2CCCCC2)c1	ST2 inh 43%
COc1ccc(-n2nc(C(=O)NC3CC3)c3c4ccccc4n(C)c3c2=O)cc1Cl	none
COc1cccc(NS(=O)(=O)c2ccc3[nH]c(=O)sc3c2)c1	none
COc1ccc(C=NS(=O)(=O)c2ccccc2)c(OC)c1	none
COc1ccc2nc(NC3=NC(c4ccccc4)CC(=O)N3)nc(C)c2c1 (stereo not drawn)	none
O=C(NCCC1=CCCCC1)C1C2C=CC3(CN(Cc4ccccc4Cl)C(=O)C13)O2 (stereo not drawn)	none
O=c1cc2oc3cc(O)c(O)cc3c(-c3ccccc3)c-2cc1O	ST2 inh 36%
CN1CC2(CCCN(C(=O)c3ccn(C(C)(C)C)c3)C2)OC1=O (stereo not drawn)	none
Cc1ccc(C)c(S(=O)(=O)N=C(c2ccc(Cl)cc2)N(C)C)c1	ST2 inh 78%
O=C(/C=C/c1cccs1)NCC1Cc2cc(F)cc(-c3ccccn3)c2O1 (stereo not drawn)	none
CCOC(=O)C1=NN(c2ccc(Cl)cc2)C2C(=O)N(c3cccc(Cl)c3)C(=O)C12 (stereo not drawn)	none
COc1cc(C=Nc2c(-c3ccco3)nc3ccc(Cl)cn23)ccc1O	ST2 inh 43%
Cc1ccc(N2C(=O)C3CCCCC3C2=O)cc1C (stereo not drawn)	none
C=CCc1cccc(C=Nc2ccc(Br)cc2)c1O	ST2 inh 39%
COc1ccc2cc3cc(C(=O)N4CCN(c5cccc(Cl)c5)CC4)oc3nc2c1	none
CS(=O)(=O)c1ccc2nc(NC(=O)/C=C/c3ccc(Cl)cc3)sc2c1	none
O=C(Nc1ccc(Br)cn1)c1ccc(Cl)cc1[N+](=O)[O-]	none
CC(C)(C)C1CCc2onc(C(=O)Nc3cccc(Cl)c3)c2C1 (stereo not drawn)	none
Cc1ccc(S(=O)(=O)Nc2c(C)cc(O)c(Br)c2C)cc1	none
O=C(Nc1ccc(Cl)c(C(F)(F)F)c1)C1CCN(C(=O)c2ccccc2)CC1	none
Cc1cccnc1CC(C)NC(=O)c1nc(C(C)C)cs1 (stereo not drawn)	none
CC1(C)CC(=O)C2=C(C1)Nc1nc(SCc3ccccc3Cl)nn1C2c1cccnc1 (stereo not drawn)	ST2 inh 31%!
Cc1ccc(O)c(N=Cc2cccc([N+](=O)[O-])c2O)c1	none
Cc1cc(/C=C2\NC(=O)N(Cc3ccc(Cl)cc3)C2=O)c(C)n1-c1ccc(C#N)cc1	none
COc1cc(C2C(C#N)=C(N)Oc3n[nH]c(-c4ccccc4)c32)ccc1O (stereo not drawn)	none
Cc1ccccc1CSc1nc2c(c(=O)n1-c1ccc(F)cc1)SCC2	none
CCN(C(=O)c1cc2cc3ccc(OC)cc3nc2s1)c1cc(OC)ccc1OC	ST2 inh 31%
CSc1ccc(-c2nc(CSCC(=O)N3CCN(Cc4ccccc4)CC3)c(C)o2)cc1	none
COC(=N)CN1C(=O)c2ccccc2S1(=O)=O	none
O=C1CC(c2ccccc2)CC2=C1C(c1cc3c(cc1[N+](=O)[O-])OCO3)Nc1ccccc1N2 (stereo not drawn)	ST2 inh 44.0%
COc1ccc(C=Nc2sc3c(c2C#N)CCCC3)cc1[N+](=O)[O-]	none
O=C(NC1CCCCC1)O[C@@H]1CO[C@H]2[C@@H]1OC[C@@H]2n1nnnc1-c1ccccc1	ST2 inh 39%
Clc1ccc(-c2noc([C@@H]3Cc4nc[nH]c4CN3Cc3cccs3)n2)cc1	ST2 inh 30%
Cc1ccc(NS(=O)(=O)c2ccc3[nH]c(=O)c(=O)[nH]c3c2)cc1Cl	none
COc1cc([N+](=O)[O-])cc(C=Nc2cccc(-c3nc4c(C)cccc4o3)c2)c1O	none
COc1ccc(C2=C/C(=C/c3cccc(OC)c3OC)C(=O)O2)c(OC)c1	ST2 inh 34%
O=C(C[C@@H]1CCNC[C@@H]1Cc1cc(COc2ccccc2)on1)N1CCOCC1	none
O=[N+]([O-])c1ccc(S(=O)(=O)Nc2ccc(Cl)cc2Cl)cc1	none
O=S(=O)(Nc1cccc(Cl)c1)c1ccc(Br)s1	none
COc1cc(NC(=O)c2ccc([N+](=O)[O-])c(C)c2)ccc1NC(=O)c1ccco1	none
CC1(C(=O)NC2CCCCC2)CCC(=O)N1Cc1ccc(F)cc1 (stereo not drawn)	none
COc1ccc(CNc2ccc3c(c2)ncn3C)cc1OC	none
Cc1cc(NC(=O)COc2ccccc2)nc2c1c(=O)oc1ccccc12	none
Cc1ccc(OCC(=O)Nc2ccc(C)cc2[N+](=O)[O-])c(C)c1	none
O=C(Nc1ccc2c(c1)OCO2)N1CCCC1c1ccccn1 (stereo not drawn)	none
O=C(c1cn(Cc2ccccc2F)nn1)N1CCCC(C(=O)N2CCOCC2)C1 (stereo not drawn)	none
CCCCNC(=O)c1c(C)cc(Cl)nc1Cl	none
Oc1c(C=NCc2ccc(Cl)cc2Cl)[nH]c2ccc(Br)c(Cl)c12	none
C=CCn1c(C)nc2c(sc3nc4c(cc32)COC(C)(C)C4)c1=O	none
COc1ccc2cc3cc(C(=O)Nc4ccc(F)cc4F)oc3nc2c1	none
Cc1cc(C)n(-c2ccc(NC(=O)C3CCCCN3C(=O)c3c(F)cccc3F)cc2)n1 (stereo not drawn)	none
O=C(/C=C1\Sc2ccccc2NC1=O)NCc1ccc2c(c1)OCO2	none
O=C(NC(Nc1ccccc1F)C(Cl)(Cl)Cl)c1cccs1 (stereo not drawn)	none
CC(=O)n1cc(C(C[N+](=O)[O-])SCCN)c2ccccc21 (stereo not drawn)	ST2 inh 30%
COc1ccccc1/C=C1/SC(N2CCN(C)CC2)=NC1=O	none
O=C(CN1CCCCC1)N1c2ccccc2C=Cc2ccccc21	none
COC(=O)c1c[nH]n2c(=O)c(Cc3cccc(C)c3)c(C)nc12	none
COc1cc(CN2CCN(c3ccc([N+](=O)[O-])cc3)CC2)ccc1O	none
O=C(NCc1cccnc1)c1noc2c1CCc1ccccc1-2	none
CC(C)c1ccc(NC(=O)c2ccccc2[N+](=O)[O-])cc1	none
CNC(=O)c1ccc(OC)c(S(=O)(=O)N2CCC(C)CC2)c1	none
O=C(NCCS(=O)(=O)N1CCCC1)c1cccc2ccnn12	none
Cc1ccc(S(=O)(=O)N=C2C=C(Nc3cccc(C)c3)C(=O)c3ccccc32)cc1	ST2 inh 84.0%
COCC(NC(=O)c1c(O)cccc1O)c1ccnn1C (stereo not drawn)	none
